Assay outcomes as filed in PubChem.
RORg inh: ROR gamma (mouse) transcription inhibition. 5.4% of 310,000 active. P51450. Potency, µM (highest dose often 53.6 µM), inactives show at the highest dose activity change, negative = inhibition, usual class: inhibitors. Drosophila S2 Gal4-RORgamma UAS-luciferase reporter, 20 h; further: on the % scale 0 is the no-effect control and ±100 the full control effect; nearly all actives have a fitted effect of over 60% in size
Target sequence (P51450 whole entry, looked up, the tested form may be a part): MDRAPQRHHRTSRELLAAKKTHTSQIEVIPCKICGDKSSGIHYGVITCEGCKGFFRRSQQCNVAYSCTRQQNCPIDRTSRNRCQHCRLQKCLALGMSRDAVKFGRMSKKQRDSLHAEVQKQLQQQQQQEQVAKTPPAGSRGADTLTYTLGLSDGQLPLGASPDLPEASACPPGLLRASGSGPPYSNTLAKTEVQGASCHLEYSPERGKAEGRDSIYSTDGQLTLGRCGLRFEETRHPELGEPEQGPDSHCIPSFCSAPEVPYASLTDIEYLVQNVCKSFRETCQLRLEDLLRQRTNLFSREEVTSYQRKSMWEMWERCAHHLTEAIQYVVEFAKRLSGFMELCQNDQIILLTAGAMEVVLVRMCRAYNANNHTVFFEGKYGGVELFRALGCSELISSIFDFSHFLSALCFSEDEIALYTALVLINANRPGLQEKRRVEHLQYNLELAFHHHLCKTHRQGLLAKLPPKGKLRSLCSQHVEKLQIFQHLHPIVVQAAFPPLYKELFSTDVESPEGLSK
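ROR gamma transcriptional activity was tracked as Gal4-UAS luciferase output in stably transfected Drosophila Schneider cells, with compound added 1 hr before 700 uM copper sulfate induction and a 20 hr ambient-temperature incubation.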
Mito fusion yeast: mitochondrial division inhibition or fusion activation. AID 485298. Potency, µM (titrated, usually from 46.1 µM), for inactives: at the top dose growth rescue (activation), usual class: activators. S. cerevisiae fusion-defective mutant growth rescue, CellTiterGlo 48 h. 0.23% of 320,000 active; further: % of control where 0% means no effect; nearly all actives have a fitted effect of over 45% in size
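Compounds are tested for their ability to restore growth of mitochondrial fusion-defective yeast strains at non-permissive 37C in YPEG medium over 48 hours. Viability is quantified by luciferase luminescence.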
uPA surface inh: inhibitors of cell surface uPA generation | cell surface uPA generation assay, qHTS | Potency, µM (highest dose often 38.3 µM), for the others: at the highest dose activity change, negative = inhibition, actives largely listed as inhibitors | 0.31% of 330,000 active; active means well fitted inhibition curve with a large enough effect; inconclusive means small, poorly fitted or top-dose-only effect; inactive means no such curve, though single readings can be large or run the other way; tested in mouse RAW 264.7 cells; further: on the % scale 0 is the no-effect control and ±100 the full control effect; nearly all actives have a fitted effect of over 55% in size
Chronic BCR inh: inhibitors of chronic active B-cell receptor signaling. 0.05% of 340,000 active. AID 493014. ABC-DLBCL IkBa-CBG/CBR reporter, luminescence ratio, 4 h. Potency, µM (titrated, usually from 46.1 µM), inactives show top-dose activity change, negative = inhibition, hits mostly inhibitors; active means well fitted inhibition curve with a large enough effect in the signal ratio, with a control signal flat, not every such curve was filed as active; inconclusive means small, poorly fitted or top-dose-only effect, or effect the other way, or a change in a side signal; the % refers to the signal ratio;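 further: plate controls were basal doxycycline-induced cells for no effect and cells given 10 µM MG132 for full effect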
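Compounds up to 46 uM were incubated four hours with TMD8 cells whose green CBG68 luciferase is fused to IkappaBalpha; red CBR luminescence normalised the signal, and concentration-effect curves were fitted to fusion, red and ratio data.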
VP16 counter: Gal4-VP16 reporter inhibition counter-screen | Drosophila S2 Gal4-VP16 UAS-luciferase, luminescence, 20 h | Potency, µM (top dose mostly 53.6 µM), inactives show top-dose activity, negative = inhibition, actives largely listed as inhibitors | 3.5% of 310,000 active;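 further: Gal4-VP16 expression switched on by copper sulfate through the metallothionein promoter; on the % scale 0 is the no-effect control and ±100 the full control effect; nearly all actives have a fitted effect of over 50% in size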
a7 integrin act: activators of alpha7 integrin expression for muscular dystrophy; alpha7betagal myoblasts, beta-gal FDG fluorescence, 48 h; Potency, µM (series often up to 38.3 µM), without a hit: top-dose activation, hits mostly activators; 0.064% of 350,000 active; AID 624291;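 further: 100% = response of the positive control SU9516; nearly all actives have a fitted effect of over 60% in size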
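alpha7betagal+/- myoblasts (passage 13, 250/well) treated 48 h at 37C with compounds at 1:260 dilution of DMSO stock. Lysed, then beta-galactosidase activity read as FDG fluorescence (ex 480/em 540) after 30 min, with pre-read for autofluorescence.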
* = called active by the depositor. Compounds with a hit are over-represented: about 5.5% of the library has one in this group of screens. Unless noted, the call rests on the fitted dose curve; in most records, active means well fitted curve in the direction sought with a large enough effect; inconclusive means small, poorly fitted or top-dose-only effect, or another doubt; inactive means no such curve, though single readings can be large; an effect the other way counts as inactive or inconclusive. Potency means the concentration at half of the fitted maximal effect.

How did COc1ccc(/C=C2\SC(=O)N(CC(=O)Nc3cccc(C)c3)C2=O)cc1O do in these assays?
RORg inh: inconclusive; Mito fusion yeast: 4%; uPA surface inh: -7%; Chronic BCR inh: -2%; VP16 counter: 18µM*; a7 integrin act: -1%

How did O=C(NC1CC(=O)N(c2ccc(Cl)cc2)C1)C(=O)c1c[nH]c2ccccc12 (stereo not given) do in these assays?
Chronic BCR inh: -1%

How did CNCC(=O)Nc1ccc(OC(F)(F)F)cc1 do in these assays?
RORg inh: 5%; Mito fusion yeast: -1%; uPA surface inh: -16%; Chronic BCR inh: 4%; VP16 counter: -6%; a7 integrin act: -31%

How did Cc1c(Cl)cccc1NC(=S)N/N=C/c1ccccc1Cl do in these assays?
RORg inh: 1µM*; Mito fusion yeast: -2%; uPA surface inh: -1%; Chronic BCR inh: -18%; VP16 counter: 4.5µM*; a7 integrin act: 16%

What do the screens show for `O=C(NC(=S)Nc1cccc2ncccc12)c1ccccc1`?
RORg inh: 7.9µM*; Mito fusion yeast: -2%; uPA surface inh: 3%; Chronic BCR inh: inconclusive; VP16 counter: inconclusive; a7 integrin act: 19%

Results for CCN(CC)CCNc1cc(C)nc2c1C(=O)C(=O)C=C2N1CCCCC1 ?
RORg inh: 5µM*; Mito fusion yeast: -5%; uPA surface inh: inconclusive; Chronic BCR inh: inconclusive; VP16 counter: -3%; a7 integrin act: -7%

How did CN(C)CCN=Cc1c(O)n(Cc2ccccc2)c(=O)c2ccccc12 do in these assays?
RORg inh: 13µM*; Mito fusion yeast: -1%; uPA surface inh: -1%; Chronic BCR inh: 2%; VP16 counter: inconclusive; a7 integrin act: 11%

How did COc1ccc(-c2noc(CCC(=O)NC3CCCCCC3)n2)cc1 do in these assays?
RORg inh: 25%; Mito fusion yeast: 30%; uPA surface inh: -1%; Chronic BCR inh: 3%; VP16 counter: -6%; a7 integrin act: -26%

What do the screens show for `COc1ccccc1/C=C1\SC(=S)N(CCC(=O)NCCCn2ccnc2)C1=O`?
RORg inh: 16µM*; Mito fusion yeast: 3%; uPA surface inh: -1%; Chronic BCR inh: inconclusive; VP16 counter: -10%; a7 integrin act: 6%

Results for CC(C)(C)NC(=O)NC(=O)CN1C(=O)NC(c2ccccc2)(c2ccccc2)C1=O ?
RORg inh: -20%; Mito fusion yeast: -4%; uPA surface inh: 4%; Chronic BCR inh: 0%; VP16 counter: -1%; a7 integrin act: -14%

What do the screens show for `ClC1(Cl)CC1CSc1nnc(-c2ccncc2)o1` (stereo not given)?
RORg inh: 32%; Mito fusion yeast: 8%; uPA surface inh: -11%; Chronic BCR inh: 3%; VP16 counter: 23%; a7 integrin act: -55%

Results for Brc1ccc(CNCc2cccs2)cc1 ?
RORg inh: 4%; Mito fusion yeast: 4%; uPA surface inh: -5%; Chronic BCR inh: inconclusive; VP16 counter: 2%; a7 integrin act: 10%

What do the screens show for `CCN1CCN(c2ccc(NC(=O)c3cc4ccccc4cc3OC)cc2C)CC1`?
Mito fusion yeast: 5%; uPA surface inh: 11µM*; Chronic BCR inh: inconclusive; a7 integrin act: -69%

How did CCC1COC(c2cccn2Cc2ccccc2Cl)=N1 (stereo not given) do in these assays?
RORg inh: 8.9µM*; Mito fusion yeast: -1%; uPA surface inh: 19%; Chronic BCR inh: 4%; VP16 counter: 4%; a7 integrin act: -26%

How did Cn1c(=O)c2c(nc(CN3CCN(Cc4ccccc4)CC3)n2Cc2cccc(Cl)c2)n(C)c1=O do in these assays?
RORg inh: 3%; Mito fusion yeast: -4%; uPA surface inh: -27%; Chronic BCR inh: 0%; VP16 counter: 1%; a7 integrin act: -37%

Results for COc1ccc(OC)c(C(C)NC(=S)NC2CCCCC2)c1 (stereo not given) ?
RORg inh: 4µM*; Mito fusion yeast: -15%; uPA surface inh: 11%; Chronic BCR inh: -4%; VP16 counter: 4µM*; a7 integrin act: -21%

How did COC(=O)c1ccccc1S(=O)(=O)N1CCC(C(=O)NCCC2=CCCCC2)CC1 do in these assays?
Mito fusion yeast: 1%; uPA surface inh: -11%; Chronic BCR inh: 0%; a7 integrin act: -34%

How did O=C(CSc1nc2ccccc2n1CC(=O)N1CCCC1)NCc1ccc2c(c1)OCO2 do in these assays?
RORg inh: -40%; Mito fusion yeast: 2.8µM*; uPA surface inh: 4%; Chronic BCR inh: -1%; VP16 counter: -8%; a7 integrin act: 2%

Results for Cc1cccc(NC(=O)CSc2nc3ccccc3c3nc(CCn4cncc4C)nn23)c1 ?
Chronic BCR inh: 7%

Results for CCOC(=O)N1CCN(C(=S)NC(=O)c2cccc(OC)c2)CC1 ?
uPA surface inh: -2%; Chronic BCR inh: -2%; a7 integrin act: 26%

How did CCCCCCC(C)NC(=S)Nc1cc(S(=O)(=O)N(C)C)ccc1C (stereo not given) do in these assays?
RORg inh: 13µM*; Mito fusion yeast: -7%; uPA surface inh: 1%; Chronic BCR inh: -9%; VP16 counter: inconclusive; a7 integrin act: -38%

Results for Cc1ccc(NC(=O)CCCN2C(=S)NC(C)(C)CC2C)cc1 (stereo not given) ?
RORg inh: 13µM*; Mito fusion yeast: -10%; uPA surface inh: 1%; Chronic BCR inh: -3%; VP16 counter: inconclusive; a7 integrin act: 6%

What do the screens show for `COc1cc(SC)ccc1C(=O)Nc1nccs1`?
RORg inh: 7.9µM*; Mito fusion yeast: -1%; uPA surface inh: -12%; Chronic BCR inh: inconclusive; VP16 counter: inconclusive; a7 integrin act: 7%

How did Cc1cccc(NC(c2ccc(C)s2)c2ccc3ccc(C)nc3c2O)n1 (stereo not given) do in these assays?
RORg inh: 10µM*; Mito fusion yeast: -16%; uPA surface inh: -2%; Chronic BCR inh: inconclusive; VP16 counter: 5µM*; a7 integrin act: 0%

Results for CNC(=O)[C@H]1O[C@@H](n2cnc3c(NCc4ccc(N)cc4)ncnc32)[C@H](O)[C@@H]1O ?
Mito fusion yeast: -1%

What do the screens show for `COc1ccc(Cn2c(=S)[nH]c3ccccc32)cc1`?
RORg inh: 10µM*; Mito fusion yeast: -1%; uPA surface inh: -1%; Chronic BCR inh: -13%; VP16 counter: inconclusive; a7 integrin act: -19%

Results for c1ccc(CNc2nc(-c3ccc4c(c3)OCO4)nc3ccccc23)cc1 ?
RORg inh: 7%; VP16 counter: -7%
